# Only some compounds are listed: those with a hit (about 2.9% of all), similar ones and a draw of the others.
# PLC-gamma1 inh: PLC-gamma1 enzyme inhibitors, primary screen, biochemical, fluorescence, purified enzyme; inhibition, % at 12.2 µM; AID 720700, 2013; fluorogenic substrate; actives 0.84% (n = 370,000); 1-phosphatidylinositol 4,5-bisphosphate phosphodiesterase gamma-1 (Homo sapiens), P19174
# ADAM10 inh: human ADAM10 inhibitors, primary screen, biochemical, QFRET, HTS | Disintegrin and metalloproteinase domain-containing protein 10 (Homo sapiens), O14672 | recombinant ADAM10, EDANS/DABCYL FRET peptide cleavage, 3 h | inhibition, % at 7 µM | actives 0.62% (n = 370,000) | AID 720582, 2013;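 active = inhibition above a per-campaign cutoff equal to the mean of compounds falling between control-based bounds plus 3 SD, cut at about 20% in these data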;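 note: 0% = DMSO wells while the 100% control is not disclosed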
# Target sequence (O14672 214-748 limits assumed): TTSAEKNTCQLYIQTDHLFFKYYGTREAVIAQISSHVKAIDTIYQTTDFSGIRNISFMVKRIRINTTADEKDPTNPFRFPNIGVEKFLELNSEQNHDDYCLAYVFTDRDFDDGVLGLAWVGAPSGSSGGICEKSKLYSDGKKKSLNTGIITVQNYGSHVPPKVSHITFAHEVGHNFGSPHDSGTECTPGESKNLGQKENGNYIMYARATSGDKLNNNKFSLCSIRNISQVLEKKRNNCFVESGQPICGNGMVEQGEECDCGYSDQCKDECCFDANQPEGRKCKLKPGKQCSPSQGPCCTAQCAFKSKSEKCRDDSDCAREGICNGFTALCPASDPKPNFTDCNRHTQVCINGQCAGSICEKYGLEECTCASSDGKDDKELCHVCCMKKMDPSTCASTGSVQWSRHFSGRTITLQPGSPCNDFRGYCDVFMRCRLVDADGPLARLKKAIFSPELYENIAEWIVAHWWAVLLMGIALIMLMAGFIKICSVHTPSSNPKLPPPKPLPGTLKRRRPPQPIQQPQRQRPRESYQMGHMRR
# KLK7 zymogen act: proKLK7 zymogen activators, primary screen, biochemical, fluorescence intensity; Kallikrein-7 (Homo sapiens), P49862; purified proKLK7, EDANS-DABCYL substrate fluorescence; 100% is mature enzyme control, 0% vehicle; activation, % at 7 µM; actives 0.9% (n = 370,000); AID 652039, 2013;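 active = activation above the mean of all tested compounds plus 3 SD, computed per campaign excluding outliers beyond control limits, cut at about 13% in these data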
# PLCb3 inh: human PLC-beta3 inhibitors, primary screen, biochemical, fluorescence | Purified PLC-beta3, fluorogenic substrate | inhibition, % at 12.2 µM | actives 0.18% (n = 370,000) | AID 720704, 2013; in the data active = inhibition above about 11%;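 note: 0% = median of compound wells on plate and 100% = full blocker control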
# ADAM17 inh: ADAM17 inhibitors, primary screen, biochemical, QFRET. actives 0.83% (n = 370,000). AID 720648, 2013. inhibition, % at 6.95 µM. Disintegrin and metalloproteinase domain-containing protein 17 (Homo sapiens), P78536. recombinant ADAM17, EDANS/DABCYL FRET peptide cleavage;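 active = inhibition above the mean of compounds lying between control limits plus 3 SD, set per campaign, cut at about 8.5% in these data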;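 note: 0% = DMSO-only wells as the low control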
# PLCg1 ctr: PLC-gamma1 enzyme inhibitors, counter-screen for PLC-beta3 inhibitor project, biochemical, fluorescence; shares compounds with PLC-gamma1 inh; purified PLC-gamma1, fluorogenic substrate; inhibition, % at 12.3 µM; actives 3.1% (n = 3,300); AID 743258, 2014
# PLCbeta3 conf: PLC-beta3 inhibitor confirmation, biochemical, fluorescence, purified enzyme; shares compounds with PLC-gamma1 inh; fluorogenic substrate fluorescence; inhibition, % at 12.3 µM; actives 1% (n = 3,300); AID 743261, 2014; in the data active = inhibition above about 11%
# Active calls of the source: *; i = inactive; · = no result shown. Cut-off read from the data, not from the text of the source, unless noted: active = inhibition above about 9.5%; inactive = the rest.
SMILES,PLC-gamma1 inh,ADAM10 inh,KLK7 zymogen act,PLCb3 inh,ADAM17 inh,PLCg1 ctr,PLCbeta3 conf
COC(=O)c1ccccc1NN=Nc1ccccc1[N+](=O)[O-],2,7,0,13*,7,-3,0
C[C@@H](NC(=O)C[C@H]1CC[C@H]2[C@@H](COc3ccc(NC(=O)Nc4ccccc4)cc3C(=O)N2C)O1)c1ccccc1,12*,1,0,3,-9,4,8
CCCC(=O)N1CCC1(C)C(=O)NS(=O)(=O)c1cccs1 (stereo not drawn),0,-17,0,-9,-4,·,·
C=C(C)COc1ccc(-c2[nH]ncc2-c2ccc(OC)cc2)c(O)c1,5,16,0,5,6,·,·
NC1=NC(=O)/C(=C/c2cccs2)S1,15*,-1,0,2,-3,2,3
Cc1ccc(-c2cc(N)n(-c3ccc(F)cc3)n2)cc1,13*,9,1,1,4,2,6
COc1ccc(C2=NOC(CNC(=S)N3CCOCC3)C2)cc1 (stereo not drawn),0,0,0,-4,1,·,·
CN(CCC(=O)c1ccccc1)CCC(=O)c1ccccc1,-3,-1,0,-3,2,·,·
Cc1[nH]n(-c2ccccc2)c(=O)c1C(c1ccc(O)c([N+](=O)[O-])c1)c1c(C)[nH]n(-c2ccccc2)c1=O,22*,5,0,10,0,-3,-2
CCc1cc2c(=O)c(-c3ccc4c(c3)OCO4)coc2c(CN(C)C)c1O,i,-318,8,i,-127,·,·
Cc1cccc(NC(=O)Cn2c(O)c(N=NC(=O)c3ccccc3O)c3ccccc32)c1,11*,0,-1,2,4,8,-1
COC(=O)[C@]12CCCCC=C1N(Cc1ccccc1)C(=O)[C@H](CC(=O)N1CCC(c3ccccc3)CC1)C2,6,6,1,4,5,·,·
CC(=O)N1CCC(C(=O)Nc2ccc(S(=O)(=O)N3CCC(C)CC3)cc2)CC1,9.6*,8,0,0,-4,-1,0
O=C(CSc1nc2ccccc2[nH]1)Nc1ccccc1N1CCOCC1,10*,11,1,5,2,-4,1
C[C@@H]1COc2cc(Br)ccc2S(=O)(=O)N1Cc1cn(CC2CCCCC2)nn1,1,1,0,0,0,·,·
CSCCC(C(=O)Nc1c(C)cccc1C)n1c(-c2cc(C)cs2)nc2ccccc21 (stereo not drawn),-21,-75,0,-25,-20,·,·
O=C1OCCOC2CCCc3oc(C4=CCCCC4)c1c32 (stereo not drawn),-9,-14,1,-10,-3,·,·
CCOC(=O)c1csc(NC(=O)C2CCCN(S(=O)(=O)c3cccs3)C2)n1 (stereo not drawn),0,-4,0,-1,-3,·,·
N#CC(c1ccc(Cl)cc1)c1ccc(Cl)nn1 (stereo not drawn),8,7,0,12*,4,-4,-1
CCOC(=O)C1=C(C)NC(SCC(=O)OC)=C(C#N)C1c1ccc(C(=O)OC)cc1 (stereo not drawn),-27,-8,3,-24,-1,·,·
COc1cccc(C(NC(C)=O)c2nc(-c3cccc(C#N)c3)cs2)c1 (stereo not drawn),2,8,0,4,2,·,·
COc1ccccc1NC(=S)NCc1ccccn1,-12,2,0,-12,4,·,·
CCN(CCNCC(O)COc1ccccc1C(C)C)c1cccc(C)c1 (stereo not drawn),17*,10,0,-1,0,1,2
Cc1nn(-c2ccc(Cl)c(Cl)c2Cl)c(=O)c2ccccc12,11*,16,0,5,5,2,4
CCOc1cc(CNCCc2ccc(S(N)(=O)=O)cc2)ccc1OCc1ccc(Cl)cc1,21*,12,0,9,6,3,2
SMILES,PLC-gamma1 inh,ADAM10 inh,KLK7 zymogen act,PLCb3 inh,ADAM17 inh,PLCg1 ctr,PLCbeta3 conf
O=c1[nH]c(-c2ccccn2)nc(C(F)(F)F)c1Br,11*,9,-1,1,-2,-5,-3
CCCCN(CC)CCCNC(=O)c1cc2c(=O)n(CC)c3ccccc3c2s1,-70,i,11,-87,-237,·,·
COc1ccc2cc(C(N)=O)/c(=N/NC(=O)c3ccco3)oc2c1,-39,-103,1,-44,-31,·,·
Cc1cc2c(c(=O)o1)[C@@]1(C(=O)Nc3ccccc31)C1=C(CCCC1=O)O2,0,-9,0,-2,-5,·,·
CC(=O)Nc1c([N+](=O)[O-])cc2[nH]c(=O)[nH]c2c1[N+](=O)[O-],12*,-4,3,12*,3,-7,0
N/C(CSc1ncccc1C(F)(F)F)=N\O,9.8*,-2,1,-2,1,1,4
CCc1nc2sc3c(c2c(=O)n1N)CCC3,11*,6,0,1,4,-3,-3
Fc1ccc2[nH]c3c(N4CCc5ccccc5C4)ncnc3c2c1,-24,-50,-1,-40,-16,·,·
Cc1ccccc1N(CC(=O)NC1CCCC1)C(=O)C1(C)CC(=O)N=C2C=CC=CN21 (stereo not drawn),-121,i,3,-149,-273,·,·
NC(=O)CSc1ncc(-c2ccc([N+](=O)[O-])cc2)[nH]1,-4,4,0,-5,2,·,·
CCOC(=O)C1CCN(CC(O)COc2ccc(C(C)(C)CC)cc2)CC1 (stereo not drawn),12*,10,0,8,3,-3,-2
CCOC(=O)/C(C#N)=C1/C=CN(c2ccc(C)cc2)C=N1,13*,13,0,12*,8,-5,1
COc1cccc(SCc2noc(C(=O)NCCN(C)C)c2C(=O)NCCN(C)C)c1,9.7*,2,0,8,-3,-4,-2
CC1CCC(C(C)C)C(OC(=O)C[n+]2cc(-c3ccc(Cl)cc3)n3c2CCC3)C1 (stereo not drawn),9.9*,-2,1,-3,-1,-3,-1
CC1CCC(NC(=O)CCN2C(=O)C3CC=CCC3C2=O)CC1 (stereo not drawn),12*,10,1,0,1,-2,1
Cc1nc([N+](=O)[O-])c(Br)n1CC(=O)c1ccc(Cl)cc1,9.7*,2,0,1,-1,2,0
CCOC(=O)CN(C(=O)Cn1nnc(-c2ccc(C)cc2)n1)C(CC)C(=O)NC1CCCC1 (stereo not drawn),13*,11,-1,6,6,-1,-8

# Bioassay records deposited in PubChem BioAssay by The Scripps Research Institute Molecular Screening Center.
